Compound activity deposited in PubChem by Center for Chemical Genomics, University of Michigan.
Rows were chosen to be rich in hits. Some 0.86% of all compounds tested hit in one or more screens of this group.
CDC25B-CDK2 inh – human CDC25B-CDK2/CyclinA binding inhibition; P30305+P24941; HTRF CDC25B-CDK2/CyclinA binding, anti-His/anti-Flag; active compounds read high; z-score (test concentration not listed); 94,000 compounds, 0.72% hits; AID 1259370; in the data active = z-score above about 3.2
TAR Tat displ – HIV-1 TAR-Tat binding disruption. HIV-1 TAR RNA, Tat peptide displacement FRET; active compounds read high. z-score (test concentration not listed). 100,000 compounds, 0.6% hits; active = z-score of 3 or more in at least 2 runs
* = called active by the depositor; x = not tested or not shown.

SMILES	CDC25B-CDK2 inh	TAR Tat displ
Cc1ccc2c(c1)N(C)/C(=C/c1sc3ccccc3[n+]1CCO)S2	-1.87	4.27*
Cc1[nH]c2ccc(-c3nnc(SC(C)C(=O)Nc4ccc5c(c4)OCCO5)o3)cc2c1C (stereo not drawn)	0.43	-2.13
Cc1nn(-c2ccccc2)c2c1N(CC(=O)O)C(=O)CS2	0.61	0.81
Cc1ccc(-n2ccc(=O)c(C(=O)Nc3c(C(=O)c4ccccc4)oc4ccccc34)n2)cc1	-1.04	-0.46
Cc1ccc(NC(=O)CCCCCC(=O)Nc2ccccc2N)cc1	x	2.05
CN(C1CCCCC1)S(=O)(=O)c1ccc2[nH]c3c(c2c1)CCCC3	x	-7
Cc1occc1-c1nnc(SCC(=O)Nc2ccc(Cl)cc2)o1	10.2*	3.78
O=C1CC(c2ccccc2)=Nc2cccnc2N1	2.56	-2.32
O=C1C(Nc2ccc(F)cc2)=C(N2CCCCC2)C(=O)c2ccccc21	8.02*	x
CC(=O)N1CCOc2ccc(S(=O)(=O)N3CCC(C(=O)NC4CCCC4)CC3)cc21	x	17.4*
C=CCNC(=O)Nc1ccc2snnc2c1	10.3*	2.1
O=C1C(c2ccccc2)=C(Nc2ccc(F)cc2)c2ccccc21	-1.02	0.45
O=C1c2ccccc2C(=O)c2cc(NC(=O)C(Cl)(Cl)Cl)ccc21	16.1*	x
COC(=O)c1ccc(N2CSC3=C(C#N)C(c4cccs4)CC(=O)N3C2)cc1 (stereo not drawn)	-0.72	2.19
Brc1ccc(C2Nc3cccc4cccc(c34)N2)cc1	-0.51	-0.41
O=C(Cc1cccs1)Nc1c(C(=O)N2CCN(c3ccccc3)CC2)oc2ccccc12	x	-7.32
COc1ccc(OCC(=O)Nc2nn3c(-c4ccco4)nnc3s2)cc1	0.67	25*
O=C(c1ccc(CS(=O)c2ccccc2)o1)N1CCOCC1 (stereo not drawn)	-1.85	-0.23
C=CCNC(=O)c1ccc2snnc2c1	-0.87	0.7
CSc1ccc(C2CC(=O)N3CN(Cc4ccco4)CSC3=C2C#N)cc1 (stereo not drawn)	1.96	0.97
Cc1ccc2nc3c(cc(C#N)c(=O)n3-c3nnc(SCc4ccc(Cl)cc4)s3)c(=O)n2c1	-33.5	0.13
Cc1cc2nc(NC3=NCN(CCN4CCOCC4)CN3)nc(C)c2cc1C	11.5*	x
COC(=O)C1=C(C(=O)OC)SC(=C2C(=S)C(C)(C)Nc3ccc(C)cc32)S1	17.9*	1.63
O=C(O)C1=CC(c2cn[nH]c2-c2ccc(F)cc2)n2ncnc2N1 (stereo not drawn)	x	1.64
CCOC(=O)c1sc(=S)n(-c2ccc(OC)cc2)c1N	16.5*	1.14
SMILES	CDC25B-CDK2 inh	TAR Tat displ
COc1ccccc1Nc1nc(C)nc2c1CCC2	0.93	-0.4
CCC(C)NC(=O)c1ccc2c(=O)n(C3CC3)c3n[nH]c(=O)n3c2c1 (stereo not drawn)	-1.85	1.01
Cc1[nH]ccc2c1[nH]c1cc(=O)ccc12	x	22.4*
COc1cc(C2CC(=O)N3CN(c4ccc(Cl)cc4)CSC3=C2C#N)ccc1O (stereo not drawn)	4.18*	25.2*
Cc1cc(-n2nnc3ccccc32)nc(C)n1	-1.19	14.3*
Fc1ccc(N2COc3cc4c(cc3C2)OCO4)cc1Cl	8.61*	x
O=C(O)C1(O[N+](=O)[O-])C2CC3CC(C2)CC1C3 (stereo not drawn)	-0.21	x
Cc1cccc(Cn2cc3c(=O)[nH]nc-3c3cc(F)ccc32)c1	1.11	1.6
Cc1sc(-n2cccc2)c(C(C)NC(=O)Nc2cccc(Cl)c2)c1C (stereo not drawn)	0.86	0.34
O=C(Cn1cc2c(n1)CCCCC2)Nc1ccc2c(c1)OCCO2	-0.63	-1.4
Cc1ccc(C)n1-c1ccc(Br)cc1C(=O)O	-0.62	18.6*
O=C1O[C@H]([C@@H](O)CO)C(O)=C1O	x	0.06
CN(C)C(=O)Nc1ccc2snnc2c1	1.92	-0.37
CC1(C)CC[C@]2(C(=O)O)CC[C@]3(C)C(=CC[C@@H]4[C@@]5(C)CC[C@H](O)C(C)(C)[C@@H]5CC[C@]43C)[C@@H]2C1	x	3.44
Nc1cccc2nsnc12	-2.09	x
COc1cc2nc(N3CCN(C(=O)c4ccco4)CC3)nc(N)c2cc1OC	-1.38	2.22
COC(=O)C1=C(C(=O)OC)SC(=C2C(=S)C(C)(C)Nc3cc(C)c(C)cc32)S1	-0.72	2.24
COc1ccc(NC2CCCCC2NS(=O)(=O)c2ccccc2)cc1 (stereo not drawn)	-2.48	3.14
CN(C)c1ccc(CNc2n[nH]c(-c3ccco3)n2)cc1	14.9*	3.08
Cc1cc2nc(NC3=NCN(Cc4ccco4)CN3)nc(C)c2cc1C	14.3*	0.07
Cc1ccc(CNC(=O)C2=Cc3sc(C)c(C)c3CS2)cc1	x	0.81
CCn1cnc2cc(NCc3nc4ccccc4n3Cc3ccccc3)ccc21	12.9*	1.87
O=C(Cn1ncc2c1-c1ccccc1OC2)Nc1cc(F)ccc1F	-0.56	0.37
CC1CC(C)CN(Cc2csc3c2CCCC3)C1 (stereo not drawn)	x	-0.4
COC(=O)c1sc2ccccc2c1S(=O)(=O)N1CCCCC1	x	0.45
SMILES	CDC25B-CDK2 inh	TAR Tat displ
C=CC[n+]1ccc(/C=C2\Sc3ccccc3N2C)cc1	-3.41	1.65
Cc1nc2nc(-c3ccco3)[nH]n2c(=O)c1Cc1ccccc1	12.6*	1.08
CSc1cccc(NC(=O)c2nccnc2C(=O)O)c1	-1.43	0.66
O=C(O)c1ccccc1Sc1cc(C(=O)O)c(Sc2ccccc2C(=O)O)cc1C(=O)O	14.6*	x
COc1ccc(OCc2nnc(-c3ccccc3Cl)o2)cc1	0.78	-0.73
Cc1ccc(C)n1-c1ccc(O)c(C(=O)O)c1	-0.09	32.5*
CCC(=O)N1c2ccccc2CC1C(=O)N1CCN(c2ncccn2)CC1 (stereo not drawn)	x	1.47
Cc1ccc2oc3c(c(=O)c2c1)C(c1cccs1)N(CCCN1CCOCC1)C3=O (stereo not drawn)	x	0.72
O=C(Cn1nc(-c2ccco2)ccc1=O)Nc1ccccc1Cl	x	-7.61
O=C(c1ccccc1)N1c2ncnn2C2(CCCCC2)[C@@H]2CCCC[C@@H]21	-1.4	2.79
CC(=O)NC1C(=O)SSC1(C)C (stereo not drawn)	-0.63	x
O=C(NCc1ccco1)c1ccc(CS(=O)c2ccc(Br)cc2)o1 (stereo not drawn)	-1.17	-0.22
N#CC1=C2SCN(CCN3CCOCC3)CN2C(=O)CC1c1ccc(F)cc1 (stereo not drawn)	0.4	1.69
COC(=O)[C@@]1(C)CC[C@]2(C)CC[C@]3(C)C(=CCC4[C@@]5(C)CCC(O)C(C)(C)C5CC[C@]43C)C2C1 (stereo partly drawn)	5.18*	x
Cc1ccc(C2CC(=O)N3CN(Cc4cccnc4)CSC3=C2C#N)cc1 (stereo not drawn)	5.2*	0.43
CCOc1ccc(C2C3=C(Nc4nc(N)[nH]c(=O)c42)c2ccccc2C3=O)cc1 (stereo not drawn)	14.2*	2.43
O=C1c2ccccc2C(Nc2cccnc2)N1c1cccnc1 (stereo not drawn)	-0.21	-0.44
CC(C)Cc1nnc2sc(NC(=O)c3ccco3)nn12	-0.44	11.5*
COc1ccc(C2CC(=O)N3CN(c4ccc(OC)cc4OC)CSC3=C2C#N)c(OC)c1 (stereo not drawn)	5.66	-1.69
